Laboratory results as given in PubChem BioAssay (Tox21).
Records with an inconclusive call do not appear. The source made the active and inactive calls. Unless noted, calls come from the whole dose curve; as a rule, active = well fitted curve in the direction sought with a large enough effect in the repeat runs; inconclusive = weak or mixed curves; inactive = no such curve, though single readings can be large; an effect the other way counts as inactive or inconclusive.

Key:
[1] = qHTS assay to identify small molecule agonists of the estrogen receptor alpha (ER-alpha) signaling pathway in the presence of an antagonist - cell viability counter screen (AID 1259386);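 note: series mostly up to about 92 µM; cells exposed to compounds for 22 h at 37 °C before the viability read; nearly all actives have a fitted effect of over 30% in size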
Summary of the method: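 VM7Luc4E2 cells (endogenous full-length ER-alpha, 4×ERE-luciferase) were held 5 days in phenol red-free medium with 10% charcoal-stripped FBS, plated, then given 10.0nM ICI-182,780 and compounds at 15 concentrations for 22hr at 37C; viability read by CellTiter-Fluor fluorescence.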

[2] = target: Progesterone receptor (Homo sapiens) (UniProt P06401); assay: qHTS assay to identify small molecule agonists of the progesterone receptor (PR) signaling pathway (AID 1346784; calls by dose curve; note: nearly all actives have a fitted effect of over 30% in size)
Chain of Progesterone receptor (Homo sapiens) (P06401 whole entry, looked up): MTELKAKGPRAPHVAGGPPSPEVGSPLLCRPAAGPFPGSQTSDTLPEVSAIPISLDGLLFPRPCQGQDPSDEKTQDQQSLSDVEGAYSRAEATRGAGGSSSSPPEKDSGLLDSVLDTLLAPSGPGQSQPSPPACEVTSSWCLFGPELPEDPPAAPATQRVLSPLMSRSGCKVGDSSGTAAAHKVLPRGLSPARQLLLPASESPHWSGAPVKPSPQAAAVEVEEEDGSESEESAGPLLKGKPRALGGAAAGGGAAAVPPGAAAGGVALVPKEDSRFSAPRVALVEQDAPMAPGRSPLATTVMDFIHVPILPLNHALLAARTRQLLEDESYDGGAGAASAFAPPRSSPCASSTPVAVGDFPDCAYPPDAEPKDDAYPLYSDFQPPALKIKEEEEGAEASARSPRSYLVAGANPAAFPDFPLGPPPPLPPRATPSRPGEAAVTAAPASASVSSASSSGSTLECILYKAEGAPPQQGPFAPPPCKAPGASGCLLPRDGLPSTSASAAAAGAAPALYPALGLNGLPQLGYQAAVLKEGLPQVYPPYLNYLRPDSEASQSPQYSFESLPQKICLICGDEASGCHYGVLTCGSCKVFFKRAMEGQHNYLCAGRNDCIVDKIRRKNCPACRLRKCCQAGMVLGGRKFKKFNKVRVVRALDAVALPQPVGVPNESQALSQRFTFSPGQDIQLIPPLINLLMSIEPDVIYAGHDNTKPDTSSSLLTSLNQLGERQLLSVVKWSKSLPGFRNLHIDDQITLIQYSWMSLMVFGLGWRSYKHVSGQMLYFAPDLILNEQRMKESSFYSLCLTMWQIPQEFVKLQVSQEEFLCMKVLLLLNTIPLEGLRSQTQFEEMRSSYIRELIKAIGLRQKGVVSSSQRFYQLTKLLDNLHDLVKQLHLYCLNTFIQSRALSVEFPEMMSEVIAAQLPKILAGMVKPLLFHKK
Summary of the method: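 Fluorescence from LiveBLAzer B/G FRET substrate cleavage (2 hr, RT) reported PR activation in PR-UAS-bla HEK 293T cells treated 16 hr at 37C/5% CO2 with compounds; medium contained 2% charcoal-stripped FBS.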

[3] = target: Progesterone receptor (Homo sapiens) (UniProt P06401); assay: qHTS assay to identify small molecule antagonists of the progesterone receptor (PR) signaling pathway (AID 1346795; active = well fitted inhibition curve with a large enough effect in the signal ratio in the repeat runs, not every such curve was filed as active; the % refers to the signal ratio)
Summary of the method: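 Fluorescence intensity measured 2 hr after adding beta-lactamase FRET substrate to PR-UAS-bla HEK293T cells that had been co-treated 16 hr with compound and 1 nM R5020 (final concentration) in 2% charcoal-stripped FBS.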

[4] = qHTS assay to identify small molecule antagonists of the progesterone receptor (PR) signaling pathway - cell viability counter screen (AID 1346798); note: series mostly up to about 92 µM; nearly all actives have a fitted effect of over 50% in size
Summary of the method: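 CellTiter-Glo luminescence; PR-UAS-bla HEK293T, 3,000 cells/well; compound + R5020, 16 hr, 37C/5% CO2; 30 min RT before read.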

[5] = qHTS assay to identify small molecule agonists of the progesterone receptor (PR) signaling pathway - cell viability counter screen (AID 1346799; calls by dose curve; note: nearly all actives have a fitted effect of over 45% in size)
Summary of the method: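 In parallel with the beta-lactamase readout, cytotoxicity toward PR-UAS-bla HEK293T cells was measured by CellTiter-Glo luminescence following 16 hr compound incubation in 2% charcoal-stripped FBS medium.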

[6] = qHTS assay to identify small molecule antagonists of the TGF-beta/Smad signaling pathway - cell viability counter screen (AID 1346824); note: nearly all actives have a fitted effect of over 50% in size
Summary of the method: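 SBE-bla HEK 293T cells were plated overnight at 37 C, then given compounds in DMSO plus TGF-beta1 (added as 0.25 ng/mL solution) for 5 hr. After the bla read, CellTiter-Glo was added to the same wells and luminescence read after 30 min at room temperature.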

[7] = qHTS assay to identify small molecule agonists of the TGF-beta/Smad signaling pathway - cell viability counter screen (AID 1346829); note: top concentration of the series differs between compounds; nearly all actives have a fitted effect of over 45% in size
Summary of the method: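 Same-well cytotoxicity: CellTiter-Glo added after the 2 hr room-temperature beta-lactamase substrate step, luminescence measured 30 min later; cells had 5 hr of compound at 37 C.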

[8] = qHTS assay to identify small molecule agonists of the TGF-beta/Smad signaling pathway (AID 1346859; active = well fitted activation curve with a large enough effect in the signal ratio in the repeat runs, not every such curve was filed as active; the % refers to the signal ratio; note: series mostly up to about 77 µM)
Summary of the method: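 After overnight seeding, SBE-bla HEK 293T cells are dosed with compounds in DMSO and kept 5 hr at 37 C, 5% CO2. LiveBLAzer-type FRET substrate is then applied for 2 hr at room temperature.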

[9] = target: Thyrotropin-releasing hormone receptor (Homo sapiens) (UniProt P34981); assay: qHTS assay to identify small molecule antagonists of the thyrotropin-releasing hormone receptor (TRHR) signaling pathway (AID 1346877; active = well fitted inhibition curve with a large enough effect in the repeat runs, not every such curve was filed as active; note: series mostly up to about 51 µM)
Chain of Thyrotropin-releasing hormone receptor (Homo sapiens) (P34981 whole entry, looked up): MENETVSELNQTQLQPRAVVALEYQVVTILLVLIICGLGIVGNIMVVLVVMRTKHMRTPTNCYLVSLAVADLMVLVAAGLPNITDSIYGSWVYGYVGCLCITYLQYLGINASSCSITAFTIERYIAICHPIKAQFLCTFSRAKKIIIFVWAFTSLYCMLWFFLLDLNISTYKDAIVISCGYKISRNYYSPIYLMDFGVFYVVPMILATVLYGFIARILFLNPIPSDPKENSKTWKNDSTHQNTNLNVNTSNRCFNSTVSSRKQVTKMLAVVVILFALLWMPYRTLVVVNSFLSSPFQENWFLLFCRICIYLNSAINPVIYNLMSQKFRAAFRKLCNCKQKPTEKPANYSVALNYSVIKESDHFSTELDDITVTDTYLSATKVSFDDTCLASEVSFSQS
Summary of the method: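 TRHR-expressing HEK293 cells were seeded, cultured 18 h at 37 °C, then loaded with calcium dye for 2 h. Compounds were pre-incubated 5 min at room temperature before 1 nM TRH (final) was added, and kinetic fluorescence was recorded for 3 min.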

[10] = target: Thyrotropin-releasing hormone receptor (Homo sapiens) (UniProt P34981); assay: qHTS assay to identify small molecule agonists of the thyrotropin-releasing hormone receptor (TRHR) signaling pathway (AID 1346891; calls by dose curve; note: series mostly up to about 58 µM)
Summary of the method: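 Compounds were tested as agonists at 15 concentrations, in triplicate, on TRHR-Hek293 cells; calcium-sensitive dye fluorescence was recorded for 3 min following addition.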

[11] = Human pregnane X receptor (PXR) small molecule agonists, qHTS cell viability counter screen (AID 1346977); note: nearly all actives have a fitted effect of over 50% in size
Summary of the method: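 Viability counter screen: CellTiter-Fluor signal in PXR-Luc HepG2 cells, 24hr compound exposure, 37C, 5% CO2.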

[12] = Caspase-3/7 induction in HepG2 cells by small molecules, qHTS assay (AID 1346978); note: nearly all actives have a fitted effect of over 15% in size
Summary of the method: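 Wild-type HepG2 cells (2,000/well) were settled 5 h at 37 C, 5% CO2, then exposed to compounds in DMSO for 17 h. Caspase-3/7 activity was read by luminescence 30 min after adding Caspase-Glo 3/7 reagent at room temperature.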

[13] = Caspase-3/7 induction in CHO-K1 cells by small molecules, qHTS cell viability counter screen (AID 1346979); note: nearly all actives have a fitted effect of over 35% in size
Summary of the method: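 Viability readout by fluorescence (CellTiter-Fluor) on wild-type CHO-K1 cells exposed for 16hr at 37C and 5% CO2 to compounds delivered in DMSO; reagent incubated 1hr before reading.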

[14] = Caspase-3/7 induction in HepG2 cells by small molecules, qHTS cell viability counter screen (AID 1346981); note: series mostly up to about 92 µM; nearly all actives have a fitted effect of over 30% in size
Summary of the method: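 Wild-type HepG2 cells (2,000/well) were allowed to settle for 5 hr at 37 C, 5% CO2, then dosed with compounds in DMSO by pin transfer. After 16 hr at 37 C, CellTiter-Fluor was added and fluorescence read 1 hr later.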

[15] = target: Nuclear receptor subfamily 1 group I member 2 (Homo sapiens) (UniProt O75469); assay: Human pregnane X receptor (PXR) small molecule agonists, qHTS assay (AID 1346982); note: nearly all actives have a fitted effect of over 35% in size
Chain of Nuclear receptor subfamily 1 group I member 2 (Homo sapiens) (O75469 whole entry, looked up): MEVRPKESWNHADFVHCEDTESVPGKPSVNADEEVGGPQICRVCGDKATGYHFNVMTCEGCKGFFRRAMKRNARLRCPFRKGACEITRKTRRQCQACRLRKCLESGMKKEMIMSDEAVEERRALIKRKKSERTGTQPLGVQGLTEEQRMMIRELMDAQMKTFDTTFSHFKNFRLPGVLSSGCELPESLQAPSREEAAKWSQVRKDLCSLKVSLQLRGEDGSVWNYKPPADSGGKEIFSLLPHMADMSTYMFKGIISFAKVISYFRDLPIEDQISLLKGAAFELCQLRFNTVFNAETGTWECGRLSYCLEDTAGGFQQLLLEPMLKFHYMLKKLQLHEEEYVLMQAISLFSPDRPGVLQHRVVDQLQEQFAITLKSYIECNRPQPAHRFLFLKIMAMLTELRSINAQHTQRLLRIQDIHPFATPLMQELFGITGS
Summary of the method: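 PXR-Luc HepG2 cells (CYP3A4 promoter-driven luciferase) were seeded in medium with 5% charcoal-stripped FBS, left 5 hr at 37 C, then exposed to compounds in DMSO for 24 hr. Luminescence was read after ONE-Glo addition.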

[16] = Caspase-3/7 induction in CHO-K1 cells by small molecules, qHTS assay (AID 1346980); note: nearly all actives have a fitted effect of over 15% in size
Summary of the method: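 Wild-type cells were seeded at 1,500 per well and settled 5 hr at 37 C, 5% CO2, then exposed to DMSO-dissolved compounds for 17 hr. Caspase-Glo 3/7 reagent was added, and luminescence was read after 30min at room temperature.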

[17] = target: Nuclear receptor subfamily 1 group I member 2 (Rattus norvegicus) (UniProt Q9R1A7); assay: Rat pregnane X receptor (rPXR) activation by small molecules, qHTS assay (AID 1346983); conditions: rPXR luciferase reporter cells, One-Glo luminescence, 24 h; max activation: stronger effect = higher value; note: nearly all actives have a fitted effect of over 20% in size
Chain of Nuclear receptor subfamily 1 group I member 2 (Rattus norvegicus) (Q9R1A7 whole entry, looked up): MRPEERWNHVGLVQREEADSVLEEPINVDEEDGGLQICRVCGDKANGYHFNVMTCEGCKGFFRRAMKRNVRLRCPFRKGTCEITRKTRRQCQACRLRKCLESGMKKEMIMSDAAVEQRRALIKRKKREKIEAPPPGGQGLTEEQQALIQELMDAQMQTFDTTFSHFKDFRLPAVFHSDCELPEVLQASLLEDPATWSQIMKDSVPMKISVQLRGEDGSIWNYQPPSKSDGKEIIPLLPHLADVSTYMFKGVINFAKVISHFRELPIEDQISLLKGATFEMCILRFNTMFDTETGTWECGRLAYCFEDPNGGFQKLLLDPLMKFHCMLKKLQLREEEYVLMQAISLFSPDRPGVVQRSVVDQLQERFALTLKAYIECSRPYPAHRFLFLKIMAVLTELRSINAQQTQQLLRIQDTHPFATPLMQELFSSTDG
Summary of the method: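 Cell-based rPXR luciferase reporter assay, 2,000 cells per well, rested 5hr at 37 C before compound addition in DMSO, then 24 hr at 37 C. One-Glo reagent was added and luminescence read after 30 min at room temperature.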

[18] = qHTS assay to identify small molecule agonists or antagonists of the thyroid stimulating hormone receptor (TSHR) signaling pathway - wild type cell line counter screen (AID 1259384; calls by dose curve)
Summary of the method: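 Wild-type HEK293 cells were plated 18 h at 37 C/5% CO2, pin-dosed with compound plus Ro20-1724 medium, held 30 min at room temperature, then given cAMP-d2 and anti-cAMP-cryptate; fluorescence was read after 1 h. Fifteen concentrations, triplicate.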

[19] = target: Thyrotropin receptor (Homo sapiens) (UniProt P16473); assay: qHTS assay to identify small molecule antagonists of the thyroid stimulating hormone receptor (TSHR) signaling pathway (AID 1259385; calls by dose curve; note: nearly all actives have a fitted effect of over 20% in size)
Chain of Thyrotropin receptor (Homo sapiens) (P16473 whole entry, looked up): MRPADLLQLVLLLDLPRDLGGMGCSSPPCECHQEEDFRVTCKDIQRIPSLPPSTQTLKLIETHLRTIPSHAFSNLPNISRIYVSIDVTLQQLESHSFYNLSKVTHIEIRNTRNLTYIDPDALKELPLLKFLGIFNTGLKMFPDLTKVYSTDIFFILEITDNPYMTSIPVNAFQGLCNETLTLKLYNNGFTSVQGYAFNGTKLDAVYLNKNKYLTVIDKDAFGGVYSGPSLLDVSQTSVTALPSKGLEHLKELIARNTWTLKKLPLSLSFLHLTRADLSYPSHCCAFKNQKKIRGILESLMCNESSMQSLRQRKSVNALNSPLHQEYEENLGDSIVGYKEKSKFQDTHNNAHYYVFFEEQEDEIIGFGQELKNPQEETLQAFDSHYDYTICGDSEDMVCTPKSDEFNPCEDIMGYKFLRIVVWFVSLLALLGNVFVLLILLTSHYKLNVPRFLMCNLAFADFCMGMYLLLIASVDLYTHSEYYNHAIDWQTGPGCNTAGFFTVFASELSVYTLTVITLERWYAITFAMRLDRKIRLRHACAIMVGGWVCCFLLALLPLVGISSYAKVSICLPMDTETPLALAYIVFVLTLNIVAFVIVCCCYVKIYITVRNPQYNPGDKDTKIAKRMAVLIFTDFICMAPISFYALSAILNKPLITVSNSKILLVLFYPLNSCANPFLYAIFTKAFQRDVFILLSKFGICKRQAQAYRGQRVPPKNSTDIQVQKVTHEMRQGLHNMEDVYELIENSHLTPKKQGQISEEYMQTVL
Summary of the method: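 TSHR-HEK293 cells were plated and held 18 h at 37C/5% CO2, then given compound plus Ro20-1724 and stimulated with TSH at 1.5 ng/mL final. After 30 min at room temperature, cAMP was detected with cAMP-d2/anti-cAMP-cryptate (1 h) by fluorescence.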
% is set by controls: 0 for no effect and ±100 for the full control effect.

COCCOCCOCCOC
inactive: Potency [1] | Potency [2] | Potency [3] | Potency [4] | Potency [5] | outcome [6] | outcome [7] | outcome [8] | outcome [9] | outcome [10] | Potency [11] | outcome [12] | Potency [13] | Potency [14] | Potency [15]

CCCCOC(=O)C(=O)OCCCC
inactive: Potency [1] | Potency [2] | Potency [3] | Potency [5] | outcome [6] | outcome [7] | outcome [8] | outcome [9] | outcome [10] | Potency [11] | outcome [12] | Potency [13] | outcome [16] | Potency [14] | Potency [15]

Cn1c(=O)c2c(ncn2CC2OCCO2)n(C)c1=O
inactive: Potency [1] | Potency [2] | Potency [3] | Potency [4] | Potency [5] | outcome [6] | outcome [7] | outcome [8] | outcome [9] | outcome [10] | Potency [11] | outcome [12] | Potency [13] | outcome [16] | Potency [14] | Potency [15] | max activation [17] 6.17%

SCCSCCS
inactive: outcome [18] | outcome [19] | Potency [1] | Potency [2] | Potency [3] | Potency [5] | outcome [6] | outcome [7] | outcome [9] | outcome [10] | Potency [11] | outcome [12] | Potency [13] | outcome [16] | Potency [14]

Cc1ccc2c(c1)c1c3n2CCNC3CCC1 (stereo unspecified)
inactive: outcome [18] | outcome [19] | Potency [1] | Potency [2] | Potency [3] | outcome [6] | outcome [7] | outcome [8] | outcome [9] | outcome [10] | outcome [12] | Potency [13] | outcome [16] | max activation [17] -0.806%

Nc1c(NC/C=C\COc2cc(CN3CCCCC3)ccn2)c(=O)c1=O
inactive: cAMP activity change [18] -0.455% [at 18.9 µM] | activity change, negative = inhibition [19] -4.41% [at 19 µM] | activation [2] 1.78% [at 19 µM] | activity change, negative = inhibition [3] 9.62% [at 18.9 µM] | activity change, negative = cytotoxicity [4] 4.14% [at 18.9 µM] | activity change, negative = cytotoxicity [5] -2.25% [at 19 µM] | viability change, negative = cytotoxic [6] 0.148% [at 15.8 µM] | activity change, negative = cytotoxicity [7] 2.86% [at 15.8 µM] | activation [8] -0.0935% [at 15.8 µM] | activity, negative = inhibition [9] -1.01% [at 10.5 µM] | activation [10] -0.0658% [at 11.8 µM] | caspase activation [12] -0.539% [at 19 µM] | caspase-3/7 activation [16] -0.585% [at 19 µM] | activation [15] -1.56% [at 19 µM]

CCC(C)(CCC(C)C)C(=O)[O-].CCC(C)(CCC(C)C)C(=O)[O-].[Zn+2] (stereo unspecified)
inactive: Potency [1] | Potency [2] | Potency [3] | Potency [4] | Potency [5] | outcome [7] | Potency [11] | outcome [12] | Potency [13] | outcome [16] | Potency [14]

C1CCN2C[C@@H]3C[C@@H](CN4CCCC[C@@H]34)[C@H]2C1
inactive: Potency [1] | Potency [2] | Potency [3] | Potency [5] | outcome [6] | outcome [7] | outcome [8] | outcome [9] | outcome [10] | Potency [11] | outcome [12] | outcome [16] | Potency [14]

O=C(O)c1ccccc1C(=O)Nc1ccc(S(=O)(=O)Nc2nccs2)cc1
inactive: Potency [1] | Potency [2] | Potency [3] | Potency [4] | Potency [5] | outcome [6] | outcome [7] | outcome [9] | outcome [10] | Potency [11] | outcome [12] | Potency [13] | Potency [14] | Potency [15]

CCCCCCCC[Si](OCC)(OCC)OCC
inactive: Potency [1] | Potency [2] | Potency [3] | Potency [5] | outcome [6] | outcome [7] | outcome [8] | outcome [9] | outcome [10] | Potency [11] | outcome [12] | Potency [13] | outcome [16] | Potency [15]

Nc1cc(S(=O)(=O)O)ccc1S(=O)(=O)O
inactive: outcome [18] | outcome [19] | Potency [1] | Potency [3] | Potency [4] | Potency [5] | outcome [6] | outcome [7] | outcome [8] | outcome [9] | outcome [10] | Potency [11] | outcome [12] | outcome [16] | Potency [14] | Potency [15]

CCCCCCCCCOCC1CO1 (stereo unspecified)
inactive: outcome [18] | outcome [19] | Potency [1] | Potency [2] | Potency [4] | Potency [5] | outcome [6] | outcome [7] | Potency [11] | outcome [12] | Potency [13] | outcome [16] | Potency [14]
